Screening data (PubChem BioAssay)
TMEM16A inh – blocks the mouse calcium-activated chloride channel TMEM16A; Q8BHY3; HEK293 TMEM16A/YFP iodide influx fluorescence, ionomycin; normalized B-score (activity score, 25-100; higher = stronger inhibition) at 10 µM; hit rate 1.2% among 310,000; AID 588511;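 active means ratio plate-corrected score three or more library SD toward inhibition, starting fluorescence score within five deviations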;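 further: score derived from kinetic fluorescence span divided by baseline fluorescence per well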
Kir21 inh – blocks the mouse Kir2.1 inward-rectifier potassium channel; hit rate 0.85% among 310,000; HEK293-Kir2.1, FluxOR thallium flux fluorescence; active compounds read low; P35561; B-score at 10 µM; AID 1672;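 active means fluorescence ratio B-score at or below minus 3 SD of library scores, with starting-brightness B-score within 2 SD, cut at about -4.2 in these data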;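 further: channel flux triggered by added potassium and thallium sulfate stimulus; B-score of peak minus minimum fluorescence over baseline after thallium stimulus; more negative B-score means stronger Kir2.1 block with less thallium influx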
TMEM16A act – mouse TMEM16A channel activation, primary screen; HEK293 TMEM16A/YFP-H148Q/I152L, iodide quench fluorescence; active compounds read low; B-score at 10 µM; hit rate 0.3% among 340,000; AID 623877;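 active means fluorescence-ratio B-score plate-corrected deviation score at least 3 library SD below zero, with starting fluorescence score within 5 deviations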;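 further: channel opened by trigger with iodide after compound preincubation; score built on the fluorescence ratio of max minus min over baseline; more negative score means more quench and so TMEM16A activation or potentiation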
GPR7 antagonist – blocks human GPR7 receptor signaling | P48145 | GPR7-expressing cells, fluorescence antagonist assay | hit rate 1.1% among 290,000 | inhibition, % at 4.4 µM; in the data active means inhibition above about 16%, passing the limit was not always enough;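 further: cells stimulated with the agonist NPW; 0% = agonist with vehicle and 100% = vehicle without agonist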
CHT block – inhibits the human high affinity choline transporter | Q9GZV3 | CHT-expressing cells, membrane potential dye, choline response; active compounds read low | B-score at 10 µM | hit rate 0.86% among 310,000 | AID 488975;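 active means B-score over 3 SD under the library average, and starting fluorescence ratio not unusually high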;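 further: choline stimulus applied at its EC90 after an EC20 pre-addition; B-score computed on integrated fluorescence ratio after choline addition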
CHT PAM – allosteric activators of human choline transporter CHT | Q9GZV3 | CHT-expressing cells, membrane potential dye, choline EC20; active compounds read high; LV-AA mutant CHT in HEK293 cells | B-score at 10 µM | hit rate 0.49% among 310,000;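 active means initial fluorescence not abnormally high and integrated response B-score, plate-corrected, over 3 SD above library mean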
The depositor's hits bear a star; i = inactive; . = not tested or not shown. Compounds with a hit are over-represented: about 3.7% of the library has one in this group of screens.

SMILES | TMEM16A inh | Kir21 inh | TMEM16A act | GPR7 antagonist | CHT block | CHT PAM
COc1ccc(N2CCN(Cc3cc(=O)c(OCC(=O)NC4CCCC4)co3)CC2)cc1 | i | 1.1 | i | . | i | i
C#CCOCCOCCOCCNc1nc(N2CCN(C(=O)[C@H](CCCCN)n3cc(C(N)CO)nn3)CC2)nc(N2CCN(C(=O)[C@H](CCCCN)n3cc(C(N)COC(=O)C(F)(F)F)nn3)CC2)n1 (stereo partly drawn) | i | 1.2 | . | . | i | 7.1*
O=C(NNC(=O)C1CC=CCC1)c1ccccc1Cl (stereo not drawn) | i | -0.02 | i | -11 | i | i
O=C(c1ccc(N2CCN(C(=O)c3cccc(F)c3)CC2)cc1)c1cccc(F)c1 | i | 1.9 | i | -2 | i | i
COc1cccc(NC(=O)c2ccc(N3C(=O)C4CCC(C)CC4C3=O)cc2)c1 (stereo not drawn) | i | -0.65 | i | -14 | i | i
C/C(=N/NC(=O)c1ccco1)c1cccc(NC(=O)c2ccc(C)s2)c1 | i | -0.69 | i | 20* | i | i
CC(C)(C)OC(=O)C[C@@H]1C/C=C\C[C@@H](CC(=O)N(CCO)Cc2ccccc2)C(=O)NCCOC1=O | . | . | -4.8* | . | . | .
CCOC(=O)/C(=N\Nc1ccc(Cl)cc1)c1csc(Nc2ccccc2)n1 | 100* | 0.24 | i | -2 | i | i
COc1ccc(NS(=O)(=O)c2ccc(C(=O)N3CCN(Cc4ccccc4)CC3)cc2)cc1 | 25* | -1.9 | i | 17 | i | i
O=c1[nH]c(C2CCN(S(=O)(=O)c3cccc(Cl)c3)CC2)nc2c1nnn2Cc1ccccc1 | . | 1.8 | i | 11 | . | .
COc1ccc(CNCC(O)(c2ccc(F)cc2)c2ccc(F)cc2)cc1 | i | -8.3* | i | 20 | i | i
CC1(C)CN(c2cccc(Br)c2)C1=O | i | -0.15 | i | -1 | i | i
CN(C)CCC(O)(c1ccccc1)c1ccccc1Cl (stereo not drawn) | . | . | i | . | . | .
COC(=O)c1c(NC(=O)C2CC2)sc(C(=O)Nc2ccccc2)c1C | i | -0.58 | i | -7 | i | i
COc1ccc(Cl)cc1C(=O)Nc1ccccc1N1CCN(C(=O)C(C)C)CC1 | i | -0.41 | i | 20* | i | i
O=[N+]([O-])c1ccc(SNc2ccccc2)c([N+](=O)[O-])c1 | . | . | i | . | . | .
CNCCCC1Sc2ccccc2Oc2ccccc21 (stereo not drawn) | i | -6* | i | 0 | i | i
CCOC(=O)C1=C(C)N(CC)C(=S)NC1c1ccc(Cl)cc1 (stereo not drawn) | i | -7.1* | i | -3 | i | i
Cc1c[n+]([O-])cc(C)c1[N+](=O)[O-] | . | . | i | . | . | .
O=C(NCCc1cccc(Cl)c1)c1cccs1 | i | 0.65 | i | -4 | i | i
Cc1ccc(NC(=O)Nc2cccc([N+](=O)[O-])c2)cc1F | i | -1.3 | i | 30* | i | i
CCN(CC)S(=O)(=O)c1ccc(NC(=O)c2ccc(N3CCCC3=O)cc2)cc1 | . | . | i | . | . | .
Cc1cc(-c2nnc(SCC(=O)Nc3ccc(Br)cc3F)n2N)n[nH]1 | i | 0.29 | i | -13 | i | i
O=C1NC(=S)N(c2cccc(Cl)c2)C12CCCCC2 | i | -0.88 | i | -14 | i | i
CCOc1ccccc1N1CCN(C(=O)Nc2ccc(Cl)c(Cl)c2)CC1 | i | -1.5 | . | -5 | i | i
SMILES | TMEM16A inh | Kir21 inh | TMEM16A act | GPR7 antagonist | CHT block | CHT PAM
Cc1ccc(N2C(=O)[C@@H]3C(c4cccnc4)=NO[C@@H]3C2=O)c(C)c1 | 25* | -0.53 | i | -13 | i | i
N#CC1=C(S)N(c2ccccc2)C(c2ccc(-c3ccc(Cl)c(Cl)c3)o2)NC1=O (stereo not drawn) | i | -6.2* | i | -12 | i | i
COC(=O)C1=C(C)NC2=C(C(=O)CC(c3cccs3)C2)C1c1ccsc1 (stereo not drawn) | i | -0.19 | i | 22* | i | i
Cc1ccc(SCC(=O)NCC2CCCO2)cc1 (stereo not drawn) | i | 0.05 | i | -1 | i | i
C[n+]1c(-c2ccccc2)cc2c(=Cc3ccccc3)c3ccccc3n21 | . | . | -10* | . | . | .
Cc1ccc(C(C)C)c(OCCNCCc2ccccc2)c1 | i | -9.9* | i | 20 | i | i
